Test results published in PubChem BioAssay.

Assay: inhibition of PAO1 biofilm formation – strain PAO1, LB-PBS medium, absorbance 600 nm, primary screen (AID 1176); further: test concentration not given here
Conditions: P. aeruginosa PAO1 growth/biofilm, A600, 12 h; higher = more signal; call rule not given here

z-score, inactive:
COc1cc(OC)c(C(O)C2C=CC3C(=O)NC(=O)C3N2Nc2ccccn2)cc1Br (stereo unspecified) 1.19
C=CCNC(=O)[C@@H]1[C@H]2C(=O)O[C@H](c3ccccc3)[C@H](c3ccccc3)N2[C@H](c2ccc(OCCO)cc2)[C@@]12C(=O)N(C(=O)OCCOC)c1ccc(C#CCC(C(=O)OC)C(=O)OC)cc12 2.85
COC(=O)c1c(CC[C@@H](CO)NC(=O)NCCc2c[nH]c3ccccc23)oc(C(=O)Cc2ccccc2)c1C(=O)OC -0.771
O=C(O)[C@H](Cc1ccccc1)n1cc(-c2ccccc2)nn1 0.738
CC(C)NC(=O)[C@@]1(Cc2ccccc2I)c2ccccc2C(=O)N(Cc2ccccc2Cl)[C@H]1c1ccc(CO)cc1 -0.103
CC(C)=CCCC(C)=CC(O)C1C=CC2C(=O)N(c3ccccc3)C(=O)C2N1Nc1ccc(C(C)C)cc1 (stereo unspecified) 0.0616
[N-]=[N+]=NCc1ccccc1[C@H]1OC(c2ccc(OCCCO)cc2)=N[C@@]1(Cc1ccccc1)C(=O)N1CCCCC1 -0.441
CC(C)N1CC=CC23O[C@@H]4C=CCOC(=O)[C@@H]4[C@H]2C(=O)N(CCCCCO)[C@@H]3C1=O (stereo partly specified) 0.897
CCOC(=O)[C@H]1C/C=C/C[C@H](C(=O)OCC)C(=O)O[C@H]2[C@@H](OC)O[C@H](CO)[C@@H](OC(=O)c3ccc(Br)cc3)[C@@H]2OC1=O 0.787
O=C(O)[C@H]1C[C@H]2C(=O)N3CCC[C@H]3C(=O)N2[C@H]1c1ccc(O)cc1 0.0778
[N-]=[N+]=Nc1ccccc1C[C@@]1(C(=O)N2CCCCC2)N=C(c2ccc(OCCCO)cc2)O[C@@H]1c1ccccc1N=[N+]=[N-] 0.578
CCOC(=O)C1=CC[C@@H](c2ccccc2)N(S(=O)(=O)c2ccc(C)cc2)[C@H]1c1ccc(CC)cc1 0.806
O=C1[C@H]2C=C(Br)[C@H](C[C@@H]2OCCCCCCO)[C@@]12CO2 0.756
COc1cc2c(cc1O)C(c1cccs1)N(Cc1ccc([N+](=O)[O-])o1)CC2 (stereo unspecified) 0.723
CCCNC(=O)[C@@]1(Sc2ccc(C)cc2)CC(=O)N(Cc2ccccc2C(F)(F)F)[C@@H]1c1ccc(CO)cc1I 0.298
O=C1OCCC=C[C@H]2OC34C=CCN(Cn5nnc6ccccc65)C(=O)[C@H]3N(CCO)C(=O)[C@@H]4C12 (stereo partly specified) 0.152
C=CCNC(=O)[C@@H]1[C@H]2C(=O)O[C@H](c3ccccc3)[C@H](c3ccccc3)N2[C@H](c2ccc(OCCO)cc2)[C@@]12C(=O)N(C(=O)OCCOC)c1ccc(C#CCNC(N)=O)cc12 0.958
CCCC1(C(=O)OC)C=C2C(=C(c3ccccc3)C(=O)C2C)CN1 (stereo unspecified) 0.246
O=C1O[C@@H](c2ccccc2)[C@@H](c2ccccc2)N2[C@@H](c3ccc(OCCO)cc3)[C@]3(C(=O)Nc4ccc(C#CCCO)cc43)[C@@H](C(=O)NC[C@H](O)c3ccccc3)[C@H]12 2.78
COc1ccc(CCNC(=O)[C@@]2(c3ccc([N+](=O)[O-])cc3)CC(=O)N(CC34CC5CC(CC(C5)C3)C4)[C@@H]2c2ccc(CO)cc2I)cc1 1.8
COc1ccc([C@H]2C[C@H]3C(Br)=C[C@@]2(CO)C(=O)[C@]32CO2)cc1 0.118
O=C(NC1CC1)[C@@H]1c2ccccc2C(=O)N(Cc2cc(F)cc(C(F)(F)F)c2)[C@H]1c1ccc(CO)cc1 0.373
COC(=O)[C@@]1(Cc2ccc(OC)cc2)[C@H]2c3cc(C(=O)N4CCCC4)n(CCCNc4ncc(C(F)(F)F)cc4Cl)c3C[C@H]2CN1C(=O)c1ccccc1 -0.0982
CO[C@H]1O[C@H](CO)[C@@H](OC(=O)Nc2ccc(Oc3ccccc3)cc2)[C@H](OC(=O)Nc2ccc3c(c2)OCO3)[C@@H]1OC(=O)Nc1ccc2c(c1)OCO2 1.39
C=C(CCCC)/C(=C/C[C@H](OC(C)=O)c1ccccc1OCCO)c1cnc2ccccc2c1 0.26
CC(C)(C)OC(=O)CC[C@@]1(C(=O)N2CCCCC2)N=C(c2ccc(OCCCO)cc2)O[C@@H]1c1ccccc1 0.935
O=C(CS)NCCCCCNC(=O)[C@@H]1C[C@@H]2C(=O)NCC(=O)N2[C@@H]1c1ccc(O)cc1 1.5
CCCCN1CC=CC23O[C@@H]4/C=C\CCCOC(=O)C4[C@H]2C(=O)N(CCCCCO)[C@@H]3C1=O (stereo partly specified) 1.02
COc1ccc(C(=O)Nc2cccc(CN3C(=O)[C@]4(O[C@H](CCn5cc(CCO)nn5)[C@@H]([Si](C)(C)c5ccc(OC)cc5)[C@@H]4C)c4ccccc43)c2)cc1 1.12
Cc1ccc(S[C@]2(C(=O)NCC(C)C)CC(=O)N(Cc3cc(C(F)(F)F)cc(C(F)(F)F)c3)[C@@H]2c2ccc(CO)cc2)cc1 0.559
[N-]=[N+]=NCc1ccccc1[C@@H]1OC(c2ccc(OCCCO)cc2)=N[C@]1(CCS(=O)(=O)c1ccccc1)C(=O)N1CCOCC1 0.19
CS(=O)(=O)CCOC(=O)C1=CC(CCCO)=CC(C2CC2)N(Cc2cc3c(cc2Br)OCO3)C=C1C(=O)OCCS(C)(=O)=O (stereo unspecified) 0.118
C=CC[C@]12N=C(c3ccc(OCCCO)cc3)O[C@H]1c1ccccc1N(CCS(=O)(=O)c1ccccc1)C2=O -0.0988
CC1CC/C=C\[C@H]2OC34C=CCN(Cn5nnc6ccccc65)C(=O)[C@H]3N(CCCCCO)C(=O)[C@@H]4C2C(=O)O1 (stereo partly specified) 0.193
C#CCN(C/C=C/c1ccccc1)[C@H](CO)c1ccccc1 -0.128
O=C1N(CCS(=O)(=O)c2ccccc2)c2ccccc2[C@@H]2OC(c3ccc(OCCCO)cc3)=N[C@]12Cc1ccccc1 0.755
